Bioassay records deposited in PubChem BioAssay by Center for Chemical Genomics, University of Michigan.
The entries come from a sample that favours hits as a whole.
Dicer inh: inhibitors of Dicer pre-microRNA processing, primary screen, biochemical, cat-ELCCA, chemiluminescence; Endoribonuclease Dicer (Homo sapiens), Q9UPY3; cat-ELCCA pre-miR-21 Dicer processing; hits give high values; z-score at 25 µM; hit rate 6% among 47,000; in the data active means z-score above about 3, passing the limit was not always enough;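 further: plate controls were vehicle for no effect and no enzyme for full effect; higher signal means more uncleaved substrate so more Dicer inhibition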
Target sequence (Q9UPY3 whole entry, looked up): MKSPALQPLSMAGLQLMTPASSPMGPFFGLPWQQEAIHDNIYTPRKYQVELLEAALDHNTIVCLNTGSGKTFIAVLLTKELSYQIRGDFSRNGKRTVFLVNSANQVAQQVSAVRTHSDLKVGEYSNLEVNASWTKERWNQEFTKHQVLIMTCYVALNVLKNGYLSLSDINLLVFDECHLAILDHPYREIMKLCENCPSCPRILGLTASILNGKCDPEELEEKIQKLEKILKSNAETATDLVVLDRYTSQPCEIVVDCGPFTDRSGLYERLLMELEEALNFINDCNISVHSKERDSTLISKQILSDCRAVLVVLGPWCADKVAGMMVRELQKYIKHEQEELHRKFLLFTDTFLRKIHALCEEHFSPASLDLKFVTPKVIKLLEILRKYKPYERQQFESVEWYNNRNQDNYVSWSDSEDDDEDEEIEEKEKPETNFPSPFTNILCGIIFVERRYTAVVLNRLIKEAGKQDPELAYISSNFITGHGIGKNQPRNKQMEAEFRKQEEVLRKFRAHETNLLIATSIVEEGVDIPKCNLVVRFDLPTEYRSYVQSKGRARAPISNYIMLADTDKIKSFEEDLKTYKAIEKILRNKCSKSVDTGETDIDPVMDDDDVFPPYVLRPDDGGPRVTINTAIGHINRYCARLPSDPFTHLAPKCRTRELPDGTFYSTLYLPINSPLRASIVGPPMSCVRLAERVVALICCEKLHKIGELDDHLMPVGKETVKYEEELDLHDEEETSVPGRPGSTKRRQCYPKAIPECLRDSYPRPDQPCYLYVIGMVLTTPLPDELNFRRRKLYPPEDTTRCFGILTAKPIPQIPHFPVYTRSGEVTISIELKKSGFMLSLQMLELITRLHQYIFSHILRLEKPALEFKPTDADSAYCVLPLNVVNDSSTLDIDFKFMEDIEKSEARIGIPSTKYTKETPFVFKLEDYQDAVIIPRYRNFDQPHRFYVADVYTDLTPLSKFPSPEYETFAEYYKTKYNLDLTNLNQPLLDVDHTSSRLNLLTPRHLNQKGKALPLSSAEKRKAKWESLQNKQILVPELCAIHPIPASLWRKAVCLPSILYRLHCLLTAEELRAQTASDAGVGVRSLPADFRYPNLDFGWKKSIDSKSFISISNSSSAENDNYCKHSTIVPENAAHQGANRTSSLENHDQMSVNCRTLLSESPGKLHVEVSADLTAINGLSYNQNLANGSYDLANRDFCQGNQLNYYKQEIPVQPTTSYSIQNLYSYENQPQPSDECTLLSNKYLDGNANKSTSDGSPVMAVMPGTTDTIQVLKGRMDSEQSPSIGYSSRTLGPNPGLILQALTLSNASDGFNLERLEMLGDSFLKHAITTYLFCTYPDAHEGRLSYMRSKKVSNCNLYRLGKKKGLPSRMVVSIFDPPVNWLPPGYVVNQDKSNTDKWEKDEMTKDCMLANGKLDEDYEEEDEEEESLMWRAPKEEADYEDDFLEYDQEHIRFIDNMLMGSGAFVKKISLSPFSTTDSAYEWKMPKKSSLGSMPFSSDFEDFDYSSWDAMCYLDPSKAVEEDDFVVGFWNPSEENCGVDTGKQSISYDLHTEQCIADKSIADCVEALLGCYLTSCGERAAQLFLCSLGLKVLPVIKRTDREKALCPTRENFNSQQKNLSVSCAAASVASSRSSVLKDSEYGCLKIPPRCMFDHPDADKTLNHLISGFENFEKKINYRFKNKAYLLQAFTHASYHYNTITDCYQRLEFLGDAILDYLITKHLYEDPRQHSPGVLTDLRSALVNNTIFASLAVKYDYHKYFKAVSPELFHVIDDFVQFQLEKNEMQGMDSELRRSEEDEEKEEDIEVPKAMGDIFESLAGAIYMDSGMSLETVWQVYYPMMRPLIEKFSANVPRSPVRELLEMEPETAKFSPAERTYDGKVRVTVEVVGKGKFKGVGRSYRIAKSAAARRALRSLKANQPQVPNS
Starred values were filed as active, the others as inactive.

What do the screens show for `CCOC(=O)C1=C(C)Nc2ncnn2C1c1ccc(N(CC)CC)cc1` (stereo unspecified)?
Dicer inh: 2.1

Results for NNC(=O)c1[nH]c2ccc([N+](=O)[O-])cc2c1-c1ccccc1 ?
Dicer inh: -1.7

What do the screens show for `COc1ccccc1C1Nc2cccc3cccc(c23)N1`?
Dicer inh: 2.2

How did Cc1c(C(=O)O)cc(C(C)(C)C)n1CCCNC(=O)OC(C)(C)C do in these assays?
Dicer inh: -1.4

Results for Cc1ccc(NC(=O)CSc2ccc(C(F)(F)F)cn2)cc1C#N ?
Dicer inh: 1.3

How did S=C(NCC1CC1)Nc1ccc2[nH]ccc2c1 do in these assays?
Dicer inh: 4.8*

How did CCNC(=O)c1c(-c2ccccc2)noc1C do in these assays?
Dicer inh: 1.4

What do the screens show for `CC12CCC3c4ccc(OCCCC#N)cc4CCC3C1CCC2=O` (stereo unspecified)?
Dicer inh: -1.7

How did COc1ccccc1-c1nnc(SC)n1-c1ccccc1 do in these assays?
Dicer inh: 0.2

Results for CCOC(=O)c1c(NC(=O)CCC(=O)O)sc2c1CCCC2 ?
Dicer inh: 2.2

What do the screens show for `Cc1nn(-c2ccccc2)c2c1C(c1ccc(O)cc1)C(C#N)=C(N)O2` (stereo unspecified)?
Dicer inh: -6.5

What do the screens show for `Cc1ccnc(Nc2nc(-c3c(C)nc4cc(C)ccn34)cs2)c1`?
Dicer inh: 5.6*

Results for Cc1cc(C)c(N=C2SCC(=O)N2Cc2ccco2)c(C)c1 ?
Dicer inh: 4.8*

Results for CCOC(=O)CNC(=O)c1ccccc1Cl ?
Dicer inh: 1.3

What do the screens show for `CCn1ccnc1C(O)c1ccc(C)cc1` (stereo unspecified)?
Dicer inh: 3.1*

What do the screens show for `CN(C)N1C(=O)c2cccc3c(Br)ccc(c23)C1=O`?
Dicer inh: -0.08

Results for O=C(CCSc1nnc2ccccn12)Nc1cccc(-c2nc3ccccc3s2)c1 ?
Dicer inh: 6.1*

Results for O=C(O)CCCC(=O)Nc1ccc(F)c(F)c1F ?
Dicer inh: 0.2

What do the screens show for `CCOC(=O)c1c(C)oc2c(Br)cc(NS(=O)(=O)c3ccc(Cl)c(C)c3)cc12`?
Dicer inh: 0.56

What do the screens show for `Clc1ccc2c(c1)c(-c1ccccc1)nc1nncn12`?
Dicer inh: 1.6

How did CC(C)C(=O)Nc1nc(NC(=O)C(C)C)nc(-c2ccccc2C(F)(F)F)n1 do in these assays?
Dicer inh: 3.2*

Results for Cc1oc2cc(O)ccc2c(=O)c1Oc1ccc(Cl)cc1 ?
Dicer inh: 0.45

How did Cc1ccc(-c2nc(NC(=O)Nc3ccc(F)cc3)sc2C)cc1Cl do in these assays?
Dicer inh: -0.79

How did COc1ccccc1-c1nc2ccccc2c(=O)o1 do in these assays?
Dicer inh: -1.8

Results for COc1ccc(-c2[nH]c(SC)nc(=S)c2C#N)cc1 ?
Dicer inh: -2

What do the screens show for `CC(C)(C)NC(=S)Nc1cc(C(F)(F)F)cc(C(F)(F)F)c1`?
Dicer inh: -0.68

Results for COc1ccc(C(=O)Oc2ccc3c(=O)c(Oc4ccccc4Br)coc3c2)cc1OC ?
Dicer inh: 3.1*

How did CN(C)C=C1C(=O)CC(c2ccc(Cl)cc2)CC1=O (stereo unspecified) do in these assays?
Dicer inh: -0.53

How did OCCCNc1ncnc2c1oc1ccccc12 do in these assays?
Dicer inh: 0.01

Results for O=[N+]([O-])c1ccc2c(c1)ncn2-c1ccccc1 ?
Dicer inh: 1.7

Results for CCCNC(=O)CN1C(=O)NC2NC(=O)NC21 (stereo unspecified) ?
Dicer inh: 4*

What do the screens show for `CCOC(=O)C(=CNNC(=O)CCc1ccc(O)cc1)C(=O)OCC`?
Dicer inh: -0.3

Results for CC(C)CNC(=O)Cn1cnc2c1c(=O)n(C)c(=O)n2C ?
Dicer inh: 0.1

Results for O=S(=O)(c1ccc(-c2ccccn2)s1)N1CCCC1c1ccc(F)cc1 (stereo unspecified) ?
Dicer inh: 0.04
